High-throughput results from PubChem.
A selection: hits, their analogues and other compounds. The true share with any hit is near 6.9%.
Vif-A3F inh – qHTS for Inhibitors of Vif-A3F Interactions: qHTS | AID 602313, 2012 | HeLa A3F-eYFP + Vif (tagged APOBEC3F with the HIV-1 protein that degrades it), YFP fluorescence increase | Potency, µM (titrated, usually from 46.1 µM), without a hit: at the highest dose activity, negative = active | 0.2% of 390,000 active; note: potency is the fitted concentration of half-maximal effect; % of control where 0% means no effect; nearly all actives have a fitted effect of over 65% in size
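HeLa cells stably expressing A3F-eYFP plus Vif, plated and incubated overnight at 37 deg C, then exposed to compounds overnight at 37 deg C. Blocked degradation read as raised yellow fluorescence (Ex 488/Em 500-530).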
SW480 rereplic – A quantitative high throughput screen for small molecules that induce DNA re-replication in SW480 colon adenocarcinoma cells; SW480 DNA re-replication, Hoechst DNA content imaging, 48 h; Potency, µM (highest dose often 46.1 µM), without a hit: at the top dose re-replication activation, usual class: activators; 1.8% of 340,000 active; note: potency is the fitted concentration of half-maximal effect; % of control where 0% means no effect; nearly all actives have a fitted effect of over 55% in size
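Image-based DNA-content assay: after two days of treatment, nuclei were labelled with the DNA dye Hoechst and imaged, and hits were compounds raising the count of nuclei showing high fluorescence intensity.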
Vif-A3G inh – qHTS for Inhibitors of Vif-A3G Interactions: qHTS. DNA dC->dU-editing enzyme APOBEC-3G (Homo sapiens), Q9HC16. HeLa A3G-eYFP + Vif (tagged APOBEC3G with the HIV-1 protein that degrades it), YFP fluorescence, overnight. Potency, µM (titrated, usually from 46.1 µM), for inactives: top-dose activity, negative = active, hits mostly inhibitors. 0.076% of 410,000 active. AID 602310, 2012; note: potency is the fitted concentration of half-maximal effect; % is set by controls: 0 for no effect and ±100 for the full control effect; nearly all actives have a fitted effect of over 60% in size
Target sequence (Q9HC16 whole entry, looked up): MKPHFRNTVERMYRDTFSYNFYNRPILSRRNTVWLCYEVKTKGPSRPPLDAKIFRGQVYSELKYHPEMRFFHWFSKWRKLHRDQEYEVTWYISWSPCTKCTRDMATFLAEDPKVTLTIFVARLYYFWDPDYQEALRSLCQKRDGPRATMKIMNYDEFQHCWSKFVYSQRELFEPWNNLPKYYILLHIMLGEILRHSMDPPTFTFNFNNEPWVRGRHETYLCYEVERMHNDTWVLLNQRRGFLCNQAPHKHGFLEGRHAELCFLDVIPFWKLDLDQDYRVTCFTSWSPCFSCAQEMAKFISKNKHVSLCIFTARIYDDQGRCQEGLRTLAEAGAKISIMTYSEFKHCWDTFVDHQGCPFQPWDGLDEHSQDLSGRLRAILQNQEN
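HeLa cells stably expressing Vif and C-terminally eYFP-tagged A3G, seeded overnight at 37 deg C, then exposed to compound by pintool overnight at 37 deg C. Rise in yellow fluorescence (Ex 488/Em 500-530, Acumen) marks blocked Vif-driven A3G degradation.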
IL-1B inflam inh – qHTS for Inhibitors of Inflammasome Signaling: IL-1-beta AlphaLISA Primary Screen; AID 743279, 2014; activity change, % at 57.5 µM; 4.7% of 360,000 active; THP-1 LPS/ATP IL-1B secretion, AlphaLISA, 16 h; hits give low values; in the data active = activity change below about -50%; inconclusive = mostly about -30% to -49%; note: % is set by controls: 0 for no effect and ±100 for the full control effect
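THP-1 cells pretreated 1 hr with compounds (up to 57.5 uM final), then stimulated with LPS (250 ng/mL final) plus ATP (1.25 mM final); secreted IL-1B measured by AlphaLISA after 16 hr, decreased signal indicating inhibition.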
Giardia killer – Small Molecules that selectively kill Giardia lamblia: qHTS. 0.15% of 340,000 active. activity change, % at 7.66 µM, hits read low. AID 540267, 2011. Giardia lamblia trophozoite viability; in the data active = activity change below about -80%; inconclusive = between about -30% and that limit;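 note: parasites exposed to compound for two days anaerobically before the ATP read; % is set by controls: 0 for no effect and ±100 for the full control effect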
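Each well holds 100 Giardia trophozoites and compound. After two days (48 hrs) at 37 deg C in anaerobic conditions, ATP is quantified by luminescence.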
MCF10A rereplic – A quantitative high throughput screen for small molecules that induce DNA re-replication in MCF 10a normal breast cells | 2.9% of 350,000 active | MCF 10A DNA re-replication, Hoechst nuclear intensity, 48 h | AID 624296, 2012 | Potency, µM (doses to about 46.1 µM), for the others: top-dose activity, positive = re-replication, actives largely listed as activators; note: potency is the fitted concentration of half-maximal effect; % of control where 0% means no effect; nearly all actives have a fitted effect of over 50% in size
Starred values were filed as active, the others as inactive; ? = inconclusive; . = not tested or not shown. Unless noted, calls come from the whole dose curve; as a rule, active = well fitted curve in the direction sought with a large enough effect; inconclusive = small, poorly fitted or top-dose-only effect, or another doubt; inactive = no such curve, though single readings can be large; an effect the other way counts as inactive or inconclusive.

SMILES	Vif-A3F inh	SW480 rereplic	Vif-A3G inh	IL-1B inflam inh	Giardia killer	MCF10A rereplic
CCOC(=O)Cn1nc(C)cc1NC(=O)c1cc(OC)c(OC)c(OC)c1	-1.1%	-2.0%	0.3%	-78.4*	6.3	23.1µM*
COCCCn1c(=N)c(C(=O)NCC2CCCO2)cc2c(=O)n3cc(C)ccc3nc21 (configuration not stated)	5.7%	.	-1.9%	.	.	.
Cc1cc(NCCCn2ccnc2)n2nc(C)c(-c3ccc(Cl)cc3)c2n1	-14.8%	2.7%	-12.4%	-60.3*	1.4	21.0%
Oc1cccc2ccc(/C=C/c3ccccc3Cl)nc12	-1.0%	?	-2.1%	28.6	4.0	12.8%
CC1(C)CC(=O)C(C(C#Cc2ccccc2)C2=C(O)CC(C)(C)CC2=O)=C(O)C1	-0.8%	?	-4.5%	-99.5*	17.3	?
S=C(NCc1ccccn1)Nc1ccc(Cl)c(Cl)c1	?	4.5%	-6.1%	-63.3*	-16.5	12.5%
Cc1ccc2nc(C)c(C(=O)NN=C3CCN(C)CC3)n2c1	11.0%	20.6µM*	?	64.8	16.3	?
O=C(NCCCCc1ccccc1)Nc1cccc(F)c1	-11.6%	22.6%	2.5%	-98.7*	7.0	9.9%
CCCCCC(=O)Nc1ccccc1N1CCN(c2ccccc2)CC1	-4.1%	9.4%	-4.6%	-88.4*	9.9	?
C/C(=C\c1cccc(Br)c1)C(=O)c1c(C)cc(C)[nH]c1=O	0.1%	9.2%	-3.4%	-70.9*	-12.4	1.8%
COc1ccc(-n2nc([N+](=O)[O-])c(=NCc3ccco3)n2O)cc1	5.6%	-3.2%	-2.5%	1.2	-4.5	-1.7%
COc1ccc2nc3c(cc2c1)c(NC(=O)CC(C)C)nn3CC(C)C	-15.1%	8.2µM*	-12.6%	128.8	-18.4	7.31µM*
CCC[C@H]1COCCS(=O)(=O)N1Cc1cccc(F)c1	.	.	-0.2%	.	.	.
Cc1cccn2c(=O)c3cc(C(=O)NCC4CCCO4)c(=N)n(C4CCCCC4)c3nc12 (configuration not stated)	3.3%	18.4µM*	0.0%	-17.0	12.9	18.4µM*
Cc1c(C(=O)Nc2ccc3c(c2)OCCO3)sc2nc(-c3ccccc3)cn12	-5.2%	-1.5%	-0.6%	-91.6*	0.4	-0.6%
CCc1ccccc1NC(=O)CSc1nnc(-c2cc(OC)c(OC)c(OC)c2)o1	0.8%	.	1.3%	.	.	.
COc1ccc2c(c1)CCc1c(C(=O)N3CCOCC3)noc1-2	-4.4%	-2.2%	0.4%	-18.3	3.9	6.7%
Cc1csc(NC(=O)CSc2ncnc3ccccc23)n1	4.9%	-4.3%	-12.0%	-88.7*	-2.6	?
C=C(C)C1CCC(C)=C1COC(=O)Nc1ccccc1 (configuration not stated)	-7.1%	-1.1%	-6.6%	-61.6*	-24.6	?
CCOCCCNC(=S)NCCCNc1nc2c(C)c(C)ccc2cc1C#N	-2.9%	20.6µM*	4.2%	-95.5*	-17.9	18.4µM*
COc1ccc(/C=C2\Sc3ccc(C(=O)N4CCN(Cc5ccccc5)CC4)cc3N(C)C2=O)cc1OC	15.2%	?	-9.2%	-0.5	23.6	20.6µM*
COc1ccc(NC(=S)NNC(=O)c2ccccc2OC(F)F)cc1	-0.8%	0.581µM*	-13.8%	-14.6	-9.2	?
CN1CCN(CCCNC(=O)c2ccc(/C=C3\Sc4ccccc4N(Cc4ccc(F)cc4)C3=O)cc2)CC1	-12.3%	?	?	-76.5*	-0.4	18.4µM*
Cc1ccc(Cc2c(C)nn(-c3nc(C)c(C(=O)N4CCCCC4C)s3)c2C)cc1 (configuration not stated)	1.7%	.	0.9%	.	.	.
COc1ccc2nc(NCCNC(=S)NCCCN3CCOCC3)c(C#N)cc2c1	-1.5%	?	3.6%	?	11.7	9.0%
SMILES	Vif-A3F inh	SW480 rereplic	Vif-A3G inh	IL-1B inflam inh	Giardia killer	MCF10A rereplic
O=C(N/N=C\c1ccccn1)C1c2ccccc2Oc2ccccc21	?	18.4µM*	-0.3%	80.8	-6.4	-33.9%
COc1ccc(NC(=O)Cn2c(=O)n(Cc3ccco3)c(=O)c3oc4ccccc4c32)cc1Cl	3.4%	.	-6.5%	.	.	.
CCOC(=O)N1CCC(N(C(=O)Nc2ccc(Cl)c(Cl)c2)C(C)CC)CC1 (configuration not stated)	-2.0%	1.8%	-2.7%	-84.8*	8.9	?
C=C/C(C)=C/CC1C(=C)CCC2C(C)(C(=O)O)CCCC12C (configuration not stated)	-5.6%	-9.6%	0.2%	9.4	1.8	1.8%
CCCN(CCC)c1ccc(C2N=C(N)Nc3nc4ccccc4n32)cc1 (configuration not stated)	1.3%	.	-8.5%	.	.	.
CC1CCCCN1C(=O)CSc1c2c(nc3cc(Cl)ccc13)CCCC2 (configuration not stated)	-1.6%	.	-12.3%	.	.	.
Cc1ccc(NC(=O)c2ccc(S(=O)(=O)N3CCCCC3)cc2)cc1	-6.5%	-12.1%	-0.9%	-6.9	3.1	0.4%
COc1c(CC=C(C)C)c(O)cc2oc(=O)c3c4ccc(O)cc4oc3c12	-8.1%	?	-0.6%	-4.2	-6.8	18.4µM*
COc1ccc(-n2c(O)c(C=Nc3ccccc3)c3ccccc3c2=O)cc1	-7.6%	?	-1.0%	13.8	-15.0	?
Nc1ccccc1C(=O)NC(=O)Nc1ccc(Oc2ncc(Br)cn2)c(Cl)c1	-8.4%	0.517µM*	-48.9%	28.6	2.4	?
CC1=C(n2nnc3ccccc32)C(c2ccccc2)C(C#N)=C(N)O1 (configuration not stated)	25.1µM*	1.3%	-17.0%	-6.5	8.8	4.5%
CN(c1cccc(NC(=O)c2ccccc2N(Cc2ccccc2)S(C)(=O)=O)c1)S(C)(=O)=O	2.1%	1.1%	2.1%	-7.8	45.1	-3.5%
CCOc1ccc(C(=O)/C=C/c2cn(CN3CCN(C)CC3)c3ccccc23)cc1	-21.8%	?	1.2%	-20.6	17.6	10.3µM*
CCCC(=O)N1CCCC(c2nc(-c3cccc(OC)c3)no2)C1 (configuration not stated)	5.9%	-47.0%	-0.4%	-6.9	?	1.5%
CCCCCCCCC/C(=N\O)c1ccccn1	?	?	-7.4%	61.1	-17.3	14.6µM*
COC(=O)[C@H](Cc1ccccc1)N(C)S(=O)(=O)c1cccc(S(=O)(=O)N(C)[C@@H](Cc2ccccc2)C(=O)OC)c1	0.3%	-1.6%	7.0%	6.0	-3.7	7.0%
O=C(Nc1ccccc1-c1ccccc1)C1CCCC1	-13.6%	?	?	11.6	-4.0	13µM*
